Screening data as filed in PubChem BioAssay.
Rows were chosen to be rich in hits. Some 2.8% of all compounds tested hit in one or more screens of this group.
ATXN viability: viability counter-screen for ATXN expression inhibitors; 0.49% of 400,000 active; Potency, µM (doses to about 56.7 µM), hits mostly cytotoxic; S2 cells (HEK-293 line with an ATXN2-luciferase reporter) viability, CellTiter-Fluor protease fluorescence, 24 h; note: potency is the fitted concentration of half-maximal effect; nearly all actives have a fitted effect of over 40% in size
HepG2 tox: HepG2 cytotoxicity, counter-screen for TGF-b inhibitors. Potency, µM (top dose mostly 46.1 µM), for the others: at the highest dose activity change, negative = cytotoxicity, usual class: cytotoxic. 0.76% of 410,000 active. HepG2 CAGA-GFP viability, ATP luminescence, 18 h; note: potency is the fitted concentration of half-maximal effect
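CellTiter-Glo luminescence gave cytotoxicity after 18 hours at 37 degrees C. The cells were HepG2 CAGA-GFP in 1% FBS DMEM, stimulated with 500 pg/mL TGF-beta after compound addition. %Activity was normalised to no-cell wells (complete cell-killing) and DMSO (no toxicity), and curves were fitted and classified.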
CtBP-E1A inh: blocks the CtBP interaction with E1A | activity change, % (test concentration not listed) | AlphaScreen GST-E1A/His-CtBP binding, 1536-well; active compounds read low | 0.49% of 340,000 active; in the data active = activity change below about -65%; inconclusive = mostly about -30% to -63%; note: % is set by controls: 0 for no effect and ±100 for the full control effect
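Protein mix (5X: 125 nM each GST-E1A, His-CtBP) was incubated with pinned compound 2 h at 37 deg C in dark, in 50 mM Tris pH 8.0 buffer with 300 mM NaCl. Glutathione donor and nickel acceptor beads followed; AlphaScreen signal read after 1 h.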
ATXN2 expr inh: reduces ATXN2 reporter expression in HEK-293 cells; HEK-293 ATXN2-luciferase reporter, luminescence, 24 h; Potency, µM (series often up to 57 µM), without a hit: at the highest dose activity change, negative = inhibition, usual class: inhibitors; 0.72% of 360,000 active; AID 1745845; note: potency is the fitted concentration of half-maximal effect; % is set by controls: 0 for no effect and ±100 for the full control effect; nearly all actives have a fitted effect of over 55% in size
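qHTS (up to 57 uM final) was run with 24 h compound exposure of reporter cells at 37 °C. Each well was multiplexed: SteadyGlo luminescence measured ATXN2-luciferase expression after a fluorogenic Gly-Phe-AFC viability readout (25 uM final).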
TGFb SMAD3 inh: blocks TGF-b signaling | HepG2 CAGA-GFP TGF-b/SMAD3 reporter, GFP fluorescence, 18 h; TGF-beta stimulated, 500 pg/mL final | 1.2% of 410,000 active | Potency, µM (series often up to 46.1 µM), without a hit: at the highest dose activity, negative = inhibition, actives largely listed as inhibitors; note: potency is the fitted concentration of half-maximal effect; % is set by controls: 0 for no effect and ±100 for the full control effect; nearly all actives have a fitted effect of over 65% in size
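Cell-based qHTS in HEPG2 carrying a CAGA-GFP Smad reporter; compounds added before 500 pg/mL final TGF-beta, 18 h incubation at 37 degrees C, GFP fluorescence quantified per cell by imaging cytometry.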
Six1-Eya2 inh: inhibitors of human Six1/Eya2 interaction | AlphaScreen GST-Six1/His-Eya2 binding, biochemical; active compounds read low | activity change, % (test concentration not listed) | 0.56% of 360,000 active | AID 651725; in the data active = activity change below about -65%; inconclusive = mostly about -30% to -63%; note: % is set by controls: 0 for no effect and ±100 for the full control effect
Target sequence (O00167 whole entry, looked up): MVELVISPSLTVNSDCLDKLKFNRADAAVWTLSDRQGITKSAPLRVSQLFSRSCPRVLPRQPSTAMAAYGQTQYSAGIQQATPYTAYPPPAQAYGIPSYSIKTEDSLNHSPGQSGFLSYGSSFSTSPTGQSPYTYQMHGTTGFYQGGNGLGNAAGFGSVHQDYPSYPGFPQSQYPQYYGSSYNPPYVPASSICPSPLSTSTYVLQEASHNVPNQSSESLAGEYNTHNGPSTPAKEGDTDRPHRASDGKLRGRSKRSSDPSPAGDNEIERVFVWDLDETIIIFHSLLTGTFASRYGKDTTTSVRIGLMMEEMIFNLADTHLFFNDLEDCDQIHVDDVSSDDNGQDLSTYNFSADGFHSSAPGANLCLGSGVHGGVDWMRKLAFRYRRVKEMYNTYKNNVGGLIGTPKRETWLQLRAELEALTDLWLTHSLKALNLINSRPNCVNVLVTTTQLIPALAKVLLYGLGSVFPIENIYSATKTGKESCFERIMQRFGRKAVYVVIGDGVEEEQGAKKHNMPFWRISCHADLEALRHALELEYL
Target sequence (Q15475 whole entry, looked up): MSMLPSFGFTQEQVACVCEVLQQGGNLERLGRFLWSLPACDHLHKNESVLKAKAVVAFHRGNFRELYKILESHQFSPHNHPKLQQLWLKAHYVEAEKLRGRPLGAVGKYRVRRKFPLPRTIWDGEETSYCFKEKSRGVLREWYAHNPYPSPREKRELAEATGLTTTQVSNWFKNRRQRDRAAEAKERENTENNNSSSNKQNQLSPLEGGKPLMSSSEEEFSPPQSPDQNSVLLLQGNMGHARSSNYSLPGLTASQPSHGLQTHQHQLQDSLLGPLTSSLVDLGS
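Compounds are tested against tagged Six1 and Eya2 proteins bridged by glutathione donor and nickel acceptor beads; after a one-hour incubation at 37 °C without light, AlphaScreen emission is recorded.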
* marks the source's active call; other numbers are inactive results; i = inactive; ? = inconclusive; · = no result shown. Unless noted, calls come from the whole dose curve; as a rule, active = well fitted curve in the direction sought with a large enough effect; inconclusive = small, poorly fitted or top-dose-only effect, or another doubt; inactive = no such curve, though single readings can be large; an effect the other way counts as inactive or inconclusive.

SMILES	ATXN viability	HepG2 tox	CtBP-E1A inh	ATXN2 expr inh	TGFb SMAD3 inh	Six1-Eya2 inh
O=C(OCC#CCSc1nnc(-c2cccc3ccccc23)o1)c1cc2ccccc2s1	·	·	·	47%	·	·
Cc1ccccc1CN1[C@@H](Cc2ccccc2)COCCS1(=O)=O	i	6%	3	-7%	?	1
CS/C(N)=N/N=C/c1cc(C)ccc1O	i	-45%	-20	9%	?	-4
COCC(=O)Nc1cc(C(=O)N2CCCC(C(C)=O)C2)cc2nc(-c3ccccc3)n(C)c12 (stereo not drawn)	i	·	·	·	·	·
NCC(c1ccccc1)c1c[nH]c2ccccc12 (stereo not drawn)	i	-44%	-7	-19%	?	-8
COC1=CC(=O)c2nc(Cl)ccc2C1=O	?	1.3µM*	-8	3.2µM*	0.89µM*	-5
Cc1ccsc1/C=C/C1=Cc2c(sc(NC(=O)CSc3n[nH]c(N)n3)c2C#N)C(C)(C)C1	i	13µM*	-5	?	10µM*	-10
Cc1ccc2c(c1)C(c1ccccc1)N(C(=O)c1ccc(S(=O)(=O)N3CCCC3)cc1)CC(=O)N2 (stereo not drawn)	i	-31%	·	-8%	?	·
O=C(NCc1ccco1)C1CC2CCC1C2 (stereo not drawn)	i	-21%	?	-16%	-1%	-70*
Cn1ncc(Cl)c1C(=O)N/N=C/c1ccccn1	i	5%	-75*	0%	-6%	-80*
CCOc1ccc(-c2cn3c(n2)sc2cc(C(=O)NCCCN(CC)CC)ccc23)cc1	13µM*	10µM*	·	8.9µM*	?	·
COc1ccccc1NC(=O)c1c(NC(=O)c2cccs2)sc2c1CCC(C(C)(C)C)C2 (stereo not drawn)	i	-12%	·	-3%	-12%	·
O=C(COc1ccc(Cl)cc1)N/N=C/c1cccc2cccnc12	i	6%	?	25µM*	?	?
COC(=O)CN1C(=O)C(O)(CC(=O)c2cccc(Br)c2)c2ccccc21 (stereo not drawn)	i	-58%	0	-18%	-13%	4
COc1ccc(/C=N\NC(=O)COc2ccc(C(C)(C)C)cc2)cc1Cn1nc(C)cc1C	i	-63%	0	-38%	5.6µM*	9
FC(F)(F)c1ccccc1Cc1c(-c2ccc(Cl)cc2)nc2ccc(Cl)cn12	i	-40%	7	58%	?	9
C[C@@H]1[C@H](c2ccccc2)OCCS(=O)(=O)N1Cc1cccc(C(F)(F)F)c1	·	-31%	·	·	?	·
C=CC[C@@H](Cc1ccc(F)cc1)C(=O)OC[C@@H]1CCCN1C(=O)[C@H](CC=C)CC(=O)N(CCO)Cc1ccccc1	20µM*	-27%	-15	?	?	-8
O=C(C=Cc1cccc(Cl)c1)c1ccccc1	i	18µM*	1	1%	?	-5
COc1cccc(/C=N/Nc2nn3cnnc3c3ccccc23)c1O	i	-46%	-91*	-25%	-4%	-87*
COc1cccc(CC2(CO)CCCN(Cc3ccc(C)s3)C2)c1 (stereo not drawn)	i	-16%	-5	-43%	-13%	-1
O=[N+]([O-])c1ccc(Cl)c(/C=N/n2c(-c3ccncc3)n[nH]c2=S)c1	i	-43%	-73*	15%	0%	-79*
CC1CCCC=CC2CC(OC(=O)CN(C)C)CC2C(O)C=CC(=O)O1 (stereo not drawn)	?	-34%	14	?	?	1
O=C1CS(=O)(=O)N(Cc2ccc(F)cc2)c2ccccc21	i	-5%	0	-3%	?	1
Cc1ccn2cc(-c3ccc(O)c(O)c3)nc2c1	?	-66%	·	·	11µM*	-6
SMILES	ATXN viability	HepG2 tox	CtBP-E1A inh	ATXN2 expr inh	TGFb SMAD3 inh	Six1-Eya2 inh
COc1ccc(C)cc1Nc1n[n+](-c2ccccc2)c(-c2c(OC)ccc3ccccc23)s1	·	-62%	-22	?	?	-22
COc1ccc(-c2cn(Cc3ccc4ccccc4c3)nn2)cc1	i	-8%	-18	-3%	-10%	12
O=c1c(Cl)c(Cl)cnn1-c1ccccc1	?	14µM*	6	?	?	-4
COc1ccc(CNc2cccc3[nH]c(C(F)(F)F)nc23)cc1	i	-25%	-6	-26%	?	16
CCCCCCCCCCCCCC[N+](C)(C)Cc1ccccc1	35µM*	-98%	·	35µM*	?	·
CN1C(=CC=C2C=C(I)C(=O)C(I)=C2)C(C)(C)c2ccccc21	?	-8%	0	-18%	-12%	7
O=C(NCCc1ccc(Cl)cc1)c1ccc(CS(=O)Cc2cccc(Cl)c2)o1 (stereo not drawn)	·	-19%	·	·	8.9µM*	·
Cc1ccc(NC2=C/C(=N/S(=O)(=O)c3cccs3)c3ccccc3C2=O)cc1	7.9µM*	4µM*	-30	7.9µM*	?	?
CCN(CC)CCNC(=O)CSc1c2c(nc3cc(Cl)ccc13)CCCC2	·	-79%	·	·	18µM*	-1
CCN1C(=O)S/C(=C/c2ccc(Sc3nc4ccccc4[nH]3)o2)C1=O	?	-45%	6	?	13µM*	-5
Cc1nn(Cc2c(F)c(F)c(F)c(F)c2F)c(C)c1NC(=O)c1ccc(COc2ccc(Cl)cc2Cl)o1	i	-5%	1	20µM*	?	-8
Cc1onc(-c2c(F)cccc2Cl)c1C(=O)OCC(=O)Nc1cccc(S(=O)(=O)N(C)C)c1	?	7.1µM*	13	-31%	?	-4
Cc1cc2c(cc1C1(c3ccc(C(=O)O)cn3)CC1)C(C)(C)CCC2(C)C	·	·	·	11%	·	·
O=C(NCCNCCO)C1(C(F)(F)F)CC(CCc2ccccc2)CCCO1 (stereo not drawn)	·	-22%	·	·	4µM*	·
CCCC(=O)N1CCN(c2ccc(NC(=O)c3cc4ccccc4o3)cc2Cl)CC1	18µM*	-9%	-8	14µM*	-12%	-14
COc1ccc(OC/C(O)=C(\C#N)c2nc3ccccc3[nH]2)cc1	i	-2%	-3	-31%	9%	6
CCC(C(=O)Nc1ccc(C)cc1)c1ccccc1 (stereo not drawn)	i	6%	9	-18%	-1%	-12
COc1cccc(N/C(SCc2cccc([N+](=O)[O-])c2)=C(/C#N)C(N)=O)c1	i	14µM*	-9	-23%	?	-4
CCc1cccc(CC)c1NC(=S)NCCc1c(C)[nH]c2ccc(C)cc12	?	-102%	-1	18µM*	13µM*	-25
Cc1ccc(OCCCCn2nnc3sc4c(c3c2=O)CCCC4)cc1	i	-13%	·	7%	-9%	·
C=CCNc1nc(NCC=C)nc(N2CCN(C(c3ccc(F)cc3)c3ccc(F)cc3)CC2)n1	i	·	·	-27%	·	·
